# Rows were chosen to be rich in hits. Some 3% of all compounds tested hit in one or more screens of this group.
# USP1-UAF1 inh: USP1/UAF1 (human) deubiquitinase inhibition; Potency, µM (titrated, usually from 57.1 µM), for inactives: top-dose activity change, negative = inhibition, usual class: inhibitors; 390,000 tested, 0.23% active; recombinant USP1/UAF1, Ub-Rhodamine cleavage fluorescence; AID 743255; note: potency is the fitted concentration of half-maximal effect; % is set by controls: 0 for no effect and ±100 for the full control effect; nearly all actives have a fitted effect of over 60% in size
#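 USP1/UAF1 complex (1 nM) preincubated 15 min at room temperature with compound, then Ub-Rho substrate (150 nM final) added. Kinetic fluorescence at 480/540 nm over 6 reads at 60 s intervals; 50 mM HEPES pH 7.8, 0.5 mM EDTA, 0.1 mg/ml BSA, 1 mM TCEP, 0.01% Tween-20.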
# VDR inh: inhibitors of human vitamin D receptor; AID 504847; 400,000 tested, 0.93% active; P11473; Potency, µM, for the others: max response, negative = inhibition, most hits filed as inhibitors; VDR-SRC2-3 peptide fluorescence polarization, 2 h; note: potency is the fitted concentration of half-maximal effect; % is set by controls: 0 for no effect and ±100 for the full control effect
#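 Inhibition of the VDR/SRC2-3 peptide interaction is quantified by fluorescence polarization. Compounds (23 nl, pintool) incubate with the reagents for 2 hours at ambient room temperature.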
# PTAP TSG101 blk: blocks PTAP/TSG101 interaction to inhibit HIV-1 budding; Potency, µM (series often up to 115 µM), without a hit: at the top dose activity change, negative = inhibition, actives largely listed as inhibitors; AID 493005; 340,000 tested, under 10 active; Fluorescence polarization, FITC-PTAP peptide / Tsg101 binding; active = well fitted inhibition curve with a large enough effect in the main read-out, with a control signal flat, not every such curve was filed as active; inconclusive = small, poorly fitted or top-dose-only effect, or effect the other way, or a change in a side signal; inactive = no such curve, though single readings can be large or run the other way; note: potency is the fitted concentration of half-maximal effect; % of control where 0% means no effect
# Target sequence (Q99816 whole entry, looked up): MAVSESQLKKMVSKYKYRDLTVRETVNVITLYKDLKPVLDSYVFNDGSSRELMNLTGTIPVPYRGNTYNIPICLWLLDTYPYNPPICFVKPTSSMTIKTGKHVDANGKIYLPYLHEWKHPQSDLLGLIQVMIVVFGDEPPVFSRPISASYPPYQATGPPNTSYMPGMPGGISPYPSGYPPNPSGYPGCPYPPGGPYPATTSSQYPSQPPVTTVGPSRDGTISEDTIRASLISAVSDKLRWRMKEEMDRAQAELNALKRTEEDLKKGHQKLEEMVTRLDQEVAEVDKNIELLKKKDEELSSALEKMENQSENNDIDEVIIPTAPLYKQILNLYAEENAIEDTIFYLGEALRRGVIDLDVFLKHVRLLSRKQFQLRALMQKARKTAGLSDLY
#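 Compounds were pin-transferred onto Tsg101 binding domain (10 uM final) in HEPES pH 7.5 buffer, then FITC-PTAP peptide was added at 50 nM final. After 20 min at RT, polarization reported peptide displacement across a qHTS concentration series.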
# PLK1 PBD block: PLK1 (human) polo-box domain binding inhibition. Plk1 PBD binding of FITC phosphopeptide, fluorescence polarization. Potency, µM, inactives show max response, negative = inhibition, usual class: inhibitors. 360,000 tested, 2.8% active. AID 720504; note: potency is the fitted concentration of half-maximal effect; series mostly up to about 57 µM; % is set by controls: 0 for no effect and ±100 for the full control effect; nearly all actives have a fitted effect of over 65% in size
# GCN5L2 inh-1: GCN5L2 (KAT2A) acetyltransferase inhibition; AID 504327; GCN5L2 HAT assay, ThioGlo1 CoA-SH fluorescence; 390,000 tested, 0.21% active; Potency, µM (doses to about 58.9 µM), without a hit: at the highest dose activity change, negative = inhibition, hits mostly inhibitors; Q92830; note: potency is the fitted concentration of half-maximal effect; % is set by controls: 0 for no effect and ±100 for the full control effect
#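 Titration-based screen in which CoA formation is detected via maleimide probe ThioGlo1 (50uM) turning fluorescent on thiol reaction; substrates H3(1-25) 75uM and acetyl-CoA 70uM, GCN5L2 20nM, 20 min incubation at room temperature.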
# GCN5L2 inh-2: human KAT2A HAT inhibition, hit confirmation; AID 588347; 140 tested, 70% active; shares compounds with GCN5L2 inh-1; Potency, µM, usual class: inhibitors; GCN5L2 HAT, ThioGlo1 CoA fluorescence, 20 min
# USP1-UAF1 confirm: USP1-UAF1 deubiquitinase inhibition validated; shares compounds with VDR inh; 50 tested, 50% active; Ub-Rhodamine cleavage, fluorescence kinetic read; Potency, µM (doses to about 56.8 µM), without a hit: at the highest dose activity change, negative = inhibition, usual class: inhibitors
# VDR confirm: confirmation of human vitamin D receptor inhibitors; Potency, µM, hits mostly inhibitors; shares compounds with VDR inh; AID 602199; 840 tested, 89% active; VDR-coactivator inhibition assay, qHTS confirmation; note: potency is the fitted concentration of half-maximal effect
# VDR FP: confirmation of human VDR-coactivator binding inhibitors, fluorescein label | Potency, µM (doses to about 57.1 µM), without a hit: at the top dose activity change, negative = inhibition, hits mostly inhibitors | VDR-coactivator binding, fluorescein fluorescence polarization | 840 tested, 48% active | shares compounds with VDR inh; note: potency is the fitted concentration of half-maximal effect
# VDR bla: inhibits human VDR in beta-lactamase reporter cells; shares compounds with VDR inh; VDR beta-lactamase reporter cells, FRET ratio; cells co-treated with VDR agonist LG190178; Potency, µM (doses to about 46.1 µM), for inactives: top-dose activity change, negative = inhibition, most hits filed as inhibitors; 840 tested, 23% active; note: potency is the fitted concentration of half-maximal effect; % is set by controls: 0 for no effect and ±100 for the full control effect
# VDR cytotox: cytotoxic in counter-screen for VDR inhibitors. shares compounds with VDR inh. cytotoxicity counter-screen, cell viability, qHTS. Potency, µM (series often up to 48.3 µM), inactives show at the top dose activity change, negative = cytotoxicity, actives largely listed as cytotoxic. 840 tested, 18% active. AID 602204;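 note: potency is the fitted concentration of half-maximal effect; plate controls were DMSO for no effect and high-concentration cycloheximide for full effect; nearly all actives have a fitted effect of over 75% in size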
# Active calls of the source: *; ? = inconclusive; · = no result given; [ ] = another dose, or the depositor's remark. Unless noted, calls come from the whole dose curve; as a rule, active = well fitted curve in the direction sought with a large enough effect; inconclusive = small, poorly fitted or top-dose-only effect, or another doubt; inactive = no such curve, though single readings can be large; an effect the other way counts as inactive or inconclusive.
SMILES,USP1-UAF1 inh,VDR inh,PTAP TSG101 blk,PLK1 PBD block,GCN5L2 inh-1,VDR confirm,VDR FP,VDR bla,VDR cytotox,others
CCN(CC)C(=O)N[C@H]1C=C2c3cccc4[nH]cc(c34)C[C@@H]2N(C)C1,·,-9%,·,·,-4%[21.4 µM],·,·,·,·,USP1-UAF1 confirm=-9%
COC(=O)C[C@]1(C(=O)OC)CN(C#N)N(c2ccc(Cl)cc2)C12c1ccccc1-c1ccccc12,-5%,20µM*,1%,-10%,-10%,?,6.3µM*,3.7µM*,2.9µM*,
CCC12CN3CC(CC)(CN(C1)C3c1ccccn1)C2=O (configuration not stated),?,12%,·,·,3%,·,·,·,·,
CCC[C@@H]1CC2=CC(=O)CC[C@]2(C)[C@@H]2CC[C@@]3(C)[C@H](CC[C@]3(O)CCC(=O)O)[C@H]12,·,-29%,·,·,-9%,·,·,·,·,
CS(=O)(=O)c1ncc(Cl)c(C(=O)Nc2ccc3ccccc3c2)n1,-10%,13µM*,-1%,9.5µM*,-7%,8.4*,?,16µM*,?,
CN1C2CCC1/C(=C/c1ccccn1)C(=O)/C2=C\c1ccccn1,-15%,28µM*,0%,27µM*,-6%,2.7*,?,2.1µM*,21µM*,
CC(C)[C@H](NC(=O)[C@H](CC(=O)O)NC(=O)[C@H](Cc1ccccc1)NC(=O)[C@@H](C)NC(=O)[C@@H](N)Cc1ccc(O)cc1)C(=O)N[C@H](C(=O)NCC(N)=O)C(C)C,·,9%,·,·,49%,·,·,·,·,
O=c1oc2ccccc2c(O)c1[C@H]1c2ccc(O)cc2Oc2c1c(=O)oc1ccccc21,-18%,79µM*,-4%,?,-16%,30*,?,21µM*,-31%,
NC1=C([N+](=O)[O-])C(c2ccc3c(c2)OCO3)c2c(c3ccccc3oc2=O)O1 (configuration not stated),-12%,-5%,-2%,-24%,-10%,·,·,·,·,
CC(n1cc(C[C@H](N)C(=O)O)c2ccccc21)n1cc(C[C@H](N)C(=O)O)c2ccccc21,·,?,·,·,-30%,·,·,·,·,
COC(=O)[C@@H]1[C@@H](C(=O)OC)C2(c3ccccc3-c3ccccc32)N(c2ccc(Cl)cc2)N1C#N,-14%,?,-5%,-18%,-5%,·,·,·,·,
CNCC(N)C(=O)O (configuration not stated),·,-13%,·,·,0%,·,·,·,·,
Cc1ccc(N2C(=O)NC(=O)/C(=C\c3cnc(-c4ccccc4)nc3)C2=O)cc1,-13%,22µM*,-12%,8.4µM*,40%,27*,?,11%,9%,
COc1ccc(-c2cc(=NCC(=O)O)c3ccccc3o2)cc1,-13%,9%,-3%,1%,?,·,·,·,·,GCN5L2 inh-2=32*
CC(C)NC(C)C(=O)c1ccc2ccccc2c1 (configuration not stated),-14%,-3%,1%,4%,-11%,·,·,·,·,
